# Results taken from PubChem BioAssay AID651946 (Broad Institute, 2012).
# Results with a measured potency or affinity are listed apart. The source made the active and inactive calls.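 How the source made its calls: active means toxic compound whose fitted half-effect dose of signal loss is at most twice its top tested dose; inconclusive means flat fit losing 30 to 70% signal, or poor fit; inactive means the rest.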
# Assay: HeLa cell viability loss – plate reader, dry powder, cytotoxicity control, dose response (AID 651946)
# Details: ATP luminescence (CellTiter-Glo), 48 h; series mostly up to 26 µM
row,SMILES,outcome
1,Fc1ccc(Cn2cc(CSc3nnc(-c4ccc(F)cc4)o3)nn2)cc1,inactive
2,CN(C)CCSc1nnc(-c2ccccc2)o1,inactive
3,Clc1ccc(CSc2nnc(-c3ccccc3)o2)cc1,inactive
4,c1ccc(CNc2nnc(-c3ccccc3)o2)cc1,inactive
5,Fc1ccc(-c2nnc(SCc3ccccc3)o2)cc1,inactive
6,c1ccc(CSc2nnc(C3CCCC3)o2)cc1,inactive
7,Fc1ccc(CSc2nnc(-c3ccncc3)o2)cc1,inactive
8,Fc1ccc(CSc2nnc(-c3ccc(Cl)cc3)o2)cc1,inactive
9,FC(F)(F)Oc1cccc(CSc2nnc(-c3ccccc3)o2)c1,inactive
10,c1ccc(-c2nnc(SCc3ccccn3)o2)cc1,inactive
11,Fc1ccc(-c2nnc(SCc3cn(-c4ccccc4)nn3)o2)cc1,inactive
12,COc1cccc(-c2nnc(SCc3ccccc3)o2)c1,inactive
13,Fc1ccc(CSc2nnc(-c3ccccc3)o2)cc1,inactive
14,c1ccc(CSc2nnc(-c3cnco3)o2)cc1,inactive
15,FC(F)(F)c1ccccc1CSc1nnc(-c2ccccc2)o1,inactive
16,c1ccc(CSc2nnc(C3CCCCC3)o2)cc1,inactive
17,c1ccc(CSc2nnc(-c3cccnc3)o2)nc1,inactive
18,N#Cc1cccc(-c2nnc(SCc3ccccc3)o2)c1,inactive
19,c1ccc(Cn2cc(CSc3nnc(C4CCCC4)o3)nn2)cc1,inactive
20,FC1(F)CN(CCSc2nnc(-c3ccccc3)o2)C1,inactive
21,c1ccc(Cn2cc(CSc3nnc(-c4ccccc4)o3)nn2)cc1,inactive
22,Fc1cccc(CSc2nnc(-c3ccccc3)o2)c1,inactive
